Laboratory results from PubChem BioAssay (EPA / NIEHS).
Values joined by “and” are separate entries in the source; they are usually repeats but may differ in a detail not shown here. Equal entries are not always repeated. Active and inactive are the calls of the source. How the source made its calls: active means hit-call score of the fitted dose curve at least 0.9, where 1 is the maximum; inactive means score below 0.9.

assay: ATG_PPRE_CIS: Attagene CIS-FACTORIAL HepG2 Assay for human Peroxisome Proliferator-activated Response Element (PPRE) (AID 2282958); settings: HepG2 PPRE cis-element reporter, Attagene transcription factor profiling; actives raise or lower the signal
In short: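 HepG2 cells are transiently transfected with multiplexed cis-promoter reporter units to report endogenous PPAR activity. After 24 h dosing, reporter mRNA is read by RT-PCR and capillary electrophoresis. Fitting is bidirectional against DMSO.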

outcome, inactive:
O=C1c2ccc(O)c(O)c2C(=O)c2c(O)ccc(O)c21
Cc1ccc(C(=O)c2ccccc2)cc1
Nc1ccc(O)c(C(=O)O)c1
CCCCc1oc2ccccc2c1C(=O)c1cc(I)c(OCCN(CC)CC)c(I)c1
CC[N+](CC)(CC)Cc1ccccc1
O=C1Cc2ccccc2N1c1c(Cl)cccc1Cl
CCCCC(CC)C(=O)OCCOCCOCCOCCOC(=O)C(CC)CCCC (stereo not drawn)
FC(OC(F)(F)C(F)(F)C(F)(F)F)C(F)(F)F (stereo not drawn)
COCN(COC)c1nc(N(COC)COC)nc(N(COC)COC)n1
CC=O
Cc1ccccc1C(OCCN(C)C)c1ccccc1 (stereo not drawn)
CC(=O)Nc1ccc(O)cc1
CC(C)CCOCCC(C)C
O=P(O)(O)CCC(F)(F)C(F)(F)C(F)(F)C(F)(F)C(F)(F)C(F)(F)F
Nc1ccn([C@@H]2O[C@H](CO)[C@@H](O)C2O)c(=O)n1 (stereo partly drawn)
CC1=NN(c2ccccc2)C(=O)C1
CC(C)C=O
Cc1cc(Cc2cc(C)cc(C(C)(C)C)c2O)c(O)c(C(C)(C)C)c1
Cc1ccc(N=Nc2c(O)ccc3ccccc23)c(C)c1
O=C1OC(=O)c2cc(-c3ccc4c(c3)C(=O)OC4=O)ccc21

AC50, active:
O=C(O)C(F)(F)OC(F)(F)C(F)(F)OC(F)(F)C(F)(F)OC(F)(F)C(F)(F)C(F)(F)C(F)(F)F 13.1 µM and 22.1 µM
C[C@]12CC[C@@H]3c4ccc(O)cc4CC[C@H]3[C@@H]1CC[C@@H]2OC(=O)CCC1CCCC1 100 µM
O=S(=O)(c1ccc(OCc2ccccc2)cc1)c1ccccc1O 0.156 µM
